Test: DUSP6 inhibitors restoring Erk phosphorylation by chemical complementation, primary imaging in DUSP6-transfected HeLa (AID 609)
Conditions: HeLa MKP-3 transfected, phospho-Erk imaging KS statistic; measured here: nuclear pErk red intensity z-score; at 10 µM; stronger effect = higher value; cells stimulated with TPA for 15 min

Going from `Cc1nc(NS(=O)(=O)c2ccccc2)sc1NC(=O)OCCN(C)C` to `Cc1ccccc1NC(=O)NCCc1nc2ccccc2[nH]1`, the z-score rises from -0.337 to 2.49.

First: Cn1c(=O)n(CCc2ccccc2)c(=O)c2c1ncn2Cc1ccccc1
Second: CCOC(=O)c1c(C)n(C)c2ccc(OC)c(NC(=O)CN3CCN(Cc4ccccc4)CC3)c12
The z-score of the first is lower: -0.503 for the first, 1.45 for the second.

Compared with `CC(C)OC(=O)c1nn2c(C(F)(F)F)cc(-c3ccc(Br)o3)nc2c1Br`, `Nc1c(Br)cc2oc(-c3ccccc3)nc2c1Br` is lower in z-score: 1.66 for the first, -0.387 for the second.

Compared with `CCCc1nn(C)c2c1C(c1cccnc1)C(C#N)=C(N)O2` (centres undefined), `CCCc1[nH]nc2c1C(c1c(C)nn(-c3ccccc3)c1Cl)C(C#N)=C(N)O2` (centres undefined) is higher in z-score: -0.817 for the first, -0.117 for the second.

Compared with `COC(=O)c1c(NC(=O)c2nn(C)cc2Cl)sc2c1CCCC2`, `CC(C)c1nc(N2CCOCC2)c(C#N)c2c1CCC2` is lower in z-score: 1.29 for the first, -0.00414 for the second.

Compared with `Cc1cc(=O)oc(C)c1C(=O)Nc1cccc2nonc12`, `CCOC(=O)c1cc2c(=O)n3cccc(C)c3nc2n(Cc2cccnc2)c1=N` is higher in z-score: -0.173 for the first, 0.0154 for the second.

Going from `CC(C)CC(NC(=O)OC(C)(C)C)C(=O)NCc1ccccc1` (centres undefined) to `CC(C)(C)C1CCC2(CC1)C(C#N)=C(SCC(=O)Nc1ccccc1)NC(=O)C2C#N` (centres undefined), the z-score falls from 0.0751 to -0.683.

Going from `O=c1[nH]nc2n1CCCCC2` to `OC(CNCCCN1CCCCC1)COc1ccccc1` (centres undefined), the z-score rises from -0.317 to 0.518.

Going from `Cc1ccc(N(CN2C(=O)NC(C)(C)C2=O)CN2C(=O)NC(C)(C)C2=O)cc1` to `CC1CN(C2CCN(S(=O)(=O)c3ccc4ccccc4c3)CC2)CC(C)O1` (centres undefined), the z-score rises from 0.322 to 1.26.

Molecule `Cc1ccc(-c2ccccc2NC(=O)C2C3C=CC(C3)C2C(=O)O)o1` (centres undefined) has a z-score of -0.083.

Reference: PubChem BioAssay
